FAK inh: blocks human focal adhesion kinase activity. inhibition, %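 (tested at 7 µM)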. biochemical FAK kinase activity assay. Q05397. 0.84% of 97,000 active; in the data active = inhibition above about 19%;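 note: 0% = DMSO and 100% = reference compound high control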
CD11b adhes enh: CD11b/CD18-fibrinogen binding enhancement; AID 1499; P05107+P11215; K562 CD11b/CD18 adhesion to fibrinogen, ATPlite luminescence; 0.07% of 93,000 active; activation, % at 10 µM;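 active = 10 µM primary screen giving 50% or more activity, confirmed by 40% or more on retest at that dose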
ERa coact pot: enhances coactivator binding to human estrogen receptor alpha; TR-FRET ERalpha-LBD/SRC-Cy5 coactivator binding, 2 h; 100 = basal binding, no effect; P03372; coactivator binding (% of control), % at 25.6 µM; 1.3% of 86,000 active; in the data active = activity above about 200%;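 note: binding measured in presence of low estradiol as agonist stimulus; 0% = peptide alone without receptor and 100% = receptor with peptide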
Mac1 fbg inh: CD11b/CD18-fibrinogen binding inhibition | P05107+P11215 | K562 CD11b/CD18 adhesion to fibrinogen, ATPlite luminescence; Mn2+ added to activate the integrin | inhibition, % at 10 µM | 0.54% of 93,000 active | AID 1497;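 active = primary inhibition of 50% or more at 10 µM, then 40% or more on retest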
ERb SRC1 inh: blocks coactivator binding to human estrogen receptor beta. inhibition, % at 25.6 µM. TR-FRET ER-beta LBD / SRC1-Cy5 peptide binding; receptor agonist-loaded with 1 µM estradiol. AID 633. Q92731. 1.3% of 86,000 active;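 active = compounds whose percent inhibition of the receptor-coactivator binding signal exceeds about 50% in the single-dose screen, limit read from the data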;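 note: 0% = receptor plus peptide wells without compound and 100% = peptide-only wells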
ERa SRC1 inh: ER-alpha (human) coactivator binding inhibition; P03372; TR-FRET ER-alpha LBD / SRC-1 peptide, estradiol-bound; inhibition, % at 25.6 µM; 1.7% of 86,000 active; AID 629; in the data active = inhibition above about 50%;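 note: 0% = receptor plus peptide control and 100% = peptide only without receptor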
* = called active by the depositor; / = no result given; [ ] = dose if it differs, or a comment. Sampled rows, rich in hits. Any-hit rate of the full collection: about 3.5%.

SMILES	FAK inh	CD11b adhes enh	ERa coact pot	Mac1 fbg inh	ERb SRC1 inh	ERa SRC1 inh
O=C(O)CC(Cn1[nH]nnc1=S)c1ccccc1 (stereo not given)	-2	-4	108	16	52*	-9
O=C(Nc1ccc(Cl)cc1)N1CC=CCC1	/	1	120	-9	-9	-3
c1ccc2sc(NC3=NCN(C4CCCCC4)CN3)nc2c1	-2	-4	106	7	0	-1
O=C1N=C(N2CCOCC2)S/C1=C1\C(=O)N(Cc2ccccc2)c2ccc(Br)cc21	/	31	34	3	44	93*[fluorescence artefact?]
O=C(COC(=O)COc1ccccc1[N+](=O)[O-])Nc1cccc(Br)c1	/	-7	/	0	/	/
Cc1cc(NC(=O)c2ccco2)ccc1-n1cnnn1	-7	/	96	/	3	0
c1ccc(Cn2nnnc2CN2CCN(Cc3ccc4c(c3)OCO4)CC2)cc1	-3	-2	209*	6	0	6
CCCn1c(NCc2ccco2)nc2c1c(=O)n(C)c(=O)n2C	1	/	96	/	53*[fluorescence artefact?]	64*[fluorescence artefact?]
N#Cc1c(N)nc(SCC(=O)NC2CCCCC2)c(C#N)c1-c1ccc(Cl)cc1	-8	0	122	3	51*[fluorescence artefact?]	66*[fluorescence artefact?]
CCOC(=O)N1CCC(NC(=O)C2CCCN(Cc3nc(-c4cccc(Cl)c4)oc3C)C2)CC1 (stereo not given)	-2	-3	/	60*	/	/
Cc1ccnc(SCC(=O)Nc2oc(-c3ccccc3)c(-c3ccccc3)c2C#N)n1	-2	-4	109	46	3	-1
CCOC(=O)c1sc(=NC(=O)c2ccc(OC)c(OC)c2)n(C)c1C	-8	47	429*[fluorescence artefact?]	7	29	-54
COc1ccc(C2CC(C(F)(F)F)n3nc(C(=O)NCc4c(C)nn(C)c4C)c(Cl)c3N2)cc1 (stereo not given)	/	1	103	45	3	-3
Cc1cc(C)c2nc(SCC(=O)Nc3ccccc3N3CCOCC3)c(C#N)cc2c1	3	/	353*[fluorescence artefact?]	/	33	21
Clc1ccccc1-c1nc(-c2cccnc2)no1	2	-6	98	28	-8	-5
N#Cc1cc2ccccc2nc1SCc1cccnc1	/	2	306*[fluorescence artefact?]	-21	-3	-3
Cc1cc(N2CCN(S(=O)(=O)c3ccc(Cl)cc3)CC2)c2ccccc2n1	-1	-8	65	85*	-5	-2
CCOC(=O)CCc1c(C)c2ccc(OC(C)C(=O)OCC)c(C)c2oc1=O (stereo not given)	-1	-4	79	-4	3	16
O=C(CSc1nc2ccccc2o1)Nc1ccc(N2CCOCC2)cc1	4	/	/	/	/	/
O=C(Nc1cc2nn(-c3ccccc3)nc2cc1Cl)c1ccco1	-9	14	100	-30	30	62*[fluorescence artefact?]
CCOC(=O)c1c(NC(=O)C2CCCO2)sc(C(=O)OC(C)(C)C)c1C (stereo not given)	-2	2	123	4	-8	5
CCCS(=O)(=O)N1CCC(C(=O)NCCN2CCCC2)CC1	-2	1	103	-14	81*[fluorescence artefact?]	-4
CC(Oc1ccc(Cl)cc1Cl)C(=O)Nc1cccnc1 (stereo not given)	0	/	104	/	-4	-9
CCN(CC)C(=O)CSc1nc(N)c(C#N)c(-c2cccs2)c1C#N	-7	/	221*[fluorescence artefact?]	/	2	17
CCN1CCN(C(=S)Nc2ccccc2Cl)CC1	-3	-3	99	-1	-5	-3
SMILES	FAK inh	CD11b adhes enh	ERa coact pot	Mac1 fbg inh	ERb SRC1 inh	ERa SRC1 inh
OC(COCC1COc2ccccc2O1)CN1CCN(c2ccccc2)CC1 (stereo not given)	2	/	/	/	/	/
Cc1ccc(/C=N/NC(=S)NC(C)C)o1	0	-3	/	0	/	/
O=C1CCCC2=C1C(c1cn(-c3ccccc3)nc1-c1cccs1)c1c([nH]c(=O)[nH]c1=O)N2 (stereo not given)	8	28	114	-12	20	24
COc1cccc(-c2nnc(NC(=O)C3CCCCC3)o2)c1	-3	-5	100	-25	-12	-3
CCCNC(=O)CN1C(=O)NC2(CCCc3cc(OC)ccc32)C1=O (stereo not given)	0	0	/	6	/	/
COc1ccc(C(=O)Nc2sc3c(c2C(=O)NCc2ccco2)CCCC3)cc1OC	8	10	228*	-3	11	10
CCOc1ccc(-c2cc(C)n3nc(C(N)=O)cc3n2)cc1	1	9	141	-14	40	43
O=C(Cn1c(=O)oc2cc(S(=O)(=O)N3CCCC3)ccc21)N1CCN(c2ccccn2)CC1	/	0	111	-2	5	1
C=CCc1cccc2cc(C(=O)NCc3cccnc3)c(=O)oc12	/	2	65	4	44	81*[fluorescence artefact?]
CCSc1nnc(-c2cccs2)o1	0	1	/	-6	/	/
O=c1[nH]c2ccccc2c(=O)n1Cc1ccco1	-3	-1	98	-12	63*	-2
Cc1cc(C)c(C#N)c(SCc2ccccc2)n1	1	/	94	/	-3	1
CSc1ccc(S(=O)(=O)NCc2ccccc2)cc1	1	12	96	6	-15	-4
CC1CCC(C(C)C)C(OC(=O)Cn2c(-c3ccccc3)[n+](C)c3ccccc32)C1 (stereo not given)	/	-7	/	99*	/	/
Cn1c(Cc2ccccc2)nnc1SCC(=O)c1cccs1	1	1	91	-27	-7	57*
O=C(Oc1cccc(-n2cnnn2)c1)c1sc2ccccc2c1Cl	10	-1	246*	-20	7	19
COc1ccc(-n2c(SCC(=O)Nc3nccs3)nc3sc4c(c3c2=O)CCN(C)C4)cc1	9	94	182	-29	25	51*
O=C1CCc2nc3sc4c(c3c(=O)n2N1)CCCC4	0	/	119	/	3	-8
N#Cc1c(SCC(=O)Nc2nccs2)nc2c(c1-c1ccco1)CCCC2	0	28	83	-7	37	64*
COc1ccc(N2CCn3c2nc2c3c(=O)n(CCCc3ccccc3)c(=O)n2C)cc1	/	-3	33	10	43	87*[fluorescence artefact?]
NS(=O)(=O)c1ccc(CCNC(=O)C2CCN(S(=O)(=O)c3cnc[nH]3)CC2)cc1	-5	-7	/	-5	/	/
CCNC(=O)NC1(C(=O)Nc2ccc3c(c2)OCCO3)CCCCC1	3	/	103	/	-7	-5
Clc1cccc(CSc2nnc(-c3c[nH]c4ccccc34)o2)c1	-2	2	/	-2	/	/
CC(C)CCn1cnc2c([nH]c3cccc(Cl)c32)c1=O	-5	5	596*[fluorescence artefact?]	-18	17	15
COc1ccc(-n2c(SCC(=O)c3c(N)n(C)c(=O)n(C)c3=O)nc3ccccc32)cc1	0	0	73	7	15	11
CCOc1cc(CN2CCN(CCOCCO)CC2)ccc1OC	-2	1	97	-15	-7	-10

Screens as filed in PubChem BioAssay.
